Measured values as given in PubChem BioAssay AID1159580 (chemical genetic matrix, 2015).
Where “and” joins values, the source holds several entries; their conditions need not be identical. Equal values may be shown once. About 2,000 (36%) of roughly 5,500 compounds were called active. Roughly 18% stayed inconclusive and do not appear here. Cut-off read from the data, not from the text of the source: active = normalized growth mostly below about 0.91 (no sharp cut-off); inconclusive = no clear call, values can overlap the other calls; inactive = mostly above about 0.92. The list shows a part of the results.

Experiment: chemical genetic growth profiling, strain panel (AID 1159580);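 note: tested at 20 µM; growth read once vehicle control cultures reached saturation at 30 °C; 1 = growth at the plate median or of vehicle wells; lower values mean less growth of the strain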
Settings: S. cerevisiae deletion strains, growth OD

Measured: normalized growth

CCOC(=O)c1c(C)cc(O)c(C=O)c1O
inactive: locus YBR021W, strain FUR4, stronger effect = lower value 0.851 | locus YDR195W, strain ref2 0.908
active: locus YAL013W, strain DEP1, stronger effect = lower value 0.271 | locus YAL021C, strain ccr4, stronger effect = lower value 0.615 | locus YAL026C, strain drs2, stronger effect = lower value 0.212 | locus YAL030W, strain snc1, stronger effect = lower value 0.725 | locus YBL061C, strain skt5, stronger effect = lower value 0.642 | locus YBR009C, strain hhf1, stronger effect = lower value 0.592 | locus YBR023C, strain chs3, stronger effect = lower value 0.619 | locus YBR171W, strain sec66, stronger effect = lower value 0.776 | locus YBR229C, strain ROT2, stronger effect = lower value 0.541 | locus YBR231C, strain swc5, stronger effect = lower value 0.548 | locus YBR279W, strain paf1, stronger effect = lower value 0.66 | locus YCL011C, strain gbp2, stronger effect = lower value 0.616 | locus YCL016C, strain dcc1, stronger effect = lower value 0.714 | locus YCL029C, strain bik1, stronger effect = lower value 0.144 | locus YCL061C, strain MRC1, stronger effect = lower value 0.624 | locus YCL069W, strain vba3, stronger effect = lower value 0.531 | locus YCR088W, strain abp1, stronger effect = lower value 0.832 | locus YDL005C, strain med2, stronger effect = lower value 0.903 | locus YDL035C, strain GPR1, stronger effect = lower value 0.21 | locus YDL040C, strain nat1, stronger effect = lower value 0.86 | locus YDL074C, strain BRE1, stronger effect = lower value 0.156 | locus YDL101C, strain DUN1, stronger effect = lower value 0.16 | locus YDL134C, strain PPH21, stronger effect = lower value 0.249 | locus YDL185W, strain tfp1, stronger effect = lower value 0.0651 | locus YDL192W, strain arf1, stronger effect = lower value 0.202 | locus YDR001C, strain nth1, stronger effect = lower value 0.841 | locus YDR069C, strain doa4, stronger effect = lower value 0.516 | locus YDR101C, strain arx1, stronger effect = lower value 0.181 | locus YDR137W, strain rgp1, stronger effect = lower value 0.202 | locus YDR150W, strain NUM1, stronger effect = lower value 0.436 | locus YDR159W, strain sac3, stronger effect = lower value 0.413 | locus YDR162C, strain NBP2, stronger effect = lower value 0.0543 | locus YDR297W, strain sur2, stronger effect = lower value 0.609 | locus YDR318W, strain mcm21, stronger effect = lower value 0.142 | locus YDR334W, strain swr1, stronger effect = lower value 0.619 | locus YDR335W, strain msn5, stronger effect = lower value 0.623 | locus YDR388W, stronger effect = lower value 0.213 | locus YDR392W, strain spt3, stronger effect = lower value 0.135 | locus YDR502C, strain sam2, stronger effect = lower value 0.185 | locus YEL003W, strain gim4, stronger effect = lower value 0.582 | locus YEL037C, strain rad23, stronger effect = lower value 0.71 | locus YEL061C, strain CIN8 (second series), stronger effect = lower value 0.643 | locus YEL061C, strain CIN8, stronger effect = lower value 0.153 | locus YER015W, strain faa2, stronger effect = lower value 0.516 | locus YER016W, strain bim1, stronger effect = lower value 0.768 | locus YER110C, stronger effect = lower value 0.295 | locus YER111C, strain swi4, stronger effect = lower value 0.278 | locus YER155C, strain BEM2 (second series), stronger effect = lower value 0.409 | locus YER155C, strain BEM2, stronger effect = lower value 0.178 | locus YER167W, strain BCK2, stronger effect = lower value 0.105 | locus YFR010W, strain ubp6, stronger effect = lower value 0.681 | locus YGL078C, strain dbp3, stronger effect = lower value 0.57 | locus YGL086W, strain mad1, stronger effect = lower value 0.186 | locus YGL167C, strain pmr1, stronger effect = lower value 0.842 | locus YGL173C, strain kem1, stronger effect = lower value 0.27 | locus YGL227W, strain vid30, stronger effect = lower value 0.821 | locus YGL240W, strain doc1, stronger effect = lower value 0.503 | locus YGL248W, strain PDE1, stronger effect = lower value 0.236 | locus YGL253W, strain hxk2, stronger effect = lower value 0.283 | locus YGR078C, strain PAC10, stronger effect = lower value 0.103 | locus YGR135W, strain pre9, stronger effect = lower value 0.119 | locus YGR229C, strain SMI1, stronger effect = lower value 0.0734 | locus YGR252W, strain gcn5, stronger effect = lower value 0.303 | locus YHR013C, strain ard1, stronger effect = lower value 0.506 | locus YHR027C, strain rpn1, stronger effect = lower value 0.405 | locus YHR030C, strain SLT2, stronger effect = lower value 0.064 and 0.117 | locus YHR079C, strain IRE1 (second series), stronger effect = lower value 0.16 | locus YHR079C, strain IRE1, stronger effect = lower value 0.138 | locus YHR094C, strain hxt1, stronger effect = lower value 0.231 | locus YHR129C, strain ARP1, stronger effect = lower value 0.187 | locus YHR142W, strain chs7, stronger effect = lower value 0.345 | locus YHR200W, strain rpn10, stronger effect = lower value 0.484 | locus YIL066C, strain RNR3, stronger effect = lower value 0.167 | locus YIL073C, strain SPO22, stronger effect = lower value 0.211 | locus YIL125W, strain kgd1, stronger effect = lower value 0.471 | locus YIR030C, strain dcg1, stronger effect = lower value 0.196 | locus YJL092W, strain hpr5, stronger effect = lower value 0.756 | locus YJL095W, strain BCK1 (second series), stronger effect = lower value 0.381 | locus YJL095W, strain BCK1, stronger effect = lower value 0.0697 and 0.127 | locus YJL115W, strain asf1, stronger effect = lower value 0.784 | locus YJL129C, strain trk1, stronger effect = lower value 0.613 | locus YJL134W, strain LCB3, stronger effect = lower value 0.535 | locus YJL154C, strain vps35, stronger effect = lower value 0.774 | locus YJL164C, strain tpk1, stronger effect = lower value 0.587 | locus YJL166W, strain qcr8, stronger effect = lower value 0.449 | locus YJL168C, strain set2, stronger effect = lower value 0.534 | locus YJL187C, strain SWE1 (second series), stronger effect = lower value 0.15 | locus YJL187C, strain SWE1, stronger effect = lower value 0.625 | locus YJR043C, strain POL32, stronger effect = lower value 0.209 | locus YJR066W, strain TOR1, stronger effect = lower value 0.091
